Screening data deposited in PubChem by Broad Institute.
In the library only some 1.8% were active in any assay of this set; here they are far more common.
LGR2 antag: inhibitors of bursicon-induced Drosophila LGR2 receptor cAMP signaling; 380,000 tested, 0.35% active; HEK293 LGR2, CRE-luciferase, bursicon-stimulated, 4 h; inhibition, % at 9.99 µM;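 active means drop in luminescence signal, shown as inhibition above about 50% in the replicate tests, limit read from the data, passing the limit was not always enough; inconclusive means probably only some replicates passing the limit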;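 further: agonist challenge used bursicon conditioned medium at about half maximal strength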
EWS-Fli inh: blocks EWS/Fli oncoprotein-driven transcription. A673 NR0B1-luciferase reporter, viability-normalised. inhibition, % at 12.6 µM. 350,000 tested, 0.67% active;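 active means mean inhibition of at least 50% after viability correction, with every replicate also passing that limit; inconclusive means mean reaches 50% but only one of two replicates passes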;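 further: firefly luciferase signal divided by Alamar Blue viability fluorescence both relative to DMSO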
CFTR F508del cor: CFTR F508del correction in bronchial cells; CFBE cells, YFP halide quenching; stimulated with forskolin plus potentiator P3; % fluorescence drop versus neutral controls; activity (quench increase), % at 7.58 µM; 350,000 tested, 0.36% active;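 active means mean added fluorescence quench of at least 8% versus neutral control, with both replicates also reaching 8%; inconclusive means only one of the mean or replicate conditions met; inactive means mean below 8% and not both replicates reaching 8%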;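 further: cells transiently co-express mutant CFTR-F508del with the halide-sensitive YFP; corrector assay measuring rescue of mutant channel to the surface after 24 h compound exposure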
PAX8 reporter: lowers PAX8-driven luciferase in RMG-I cells; RMG-I TPO-luciferase reporter, SteadyGlo, 24 h; inhibition, % at 12.6 µM; 360,000 tested, 1.2% active; AID 652154;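 active means mean replicate inhibition at least 60% with every replicate also reaching 60%; inconclusive means only one of the two criteria is met; inactive means mean below 60% and not all replicates reaching 60%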;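 further: luciferase light reporting Pax8 driven TPO promoter activity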
Each line names hits and unclear results; the compound was inactive in the other large screens; ! = a repeat was not active.

COc1ccc(-c2nsc3c(N4CCCCC4C)ncnc23)cc1 (configuration not stated)	LGR2 antag 94.6, EWS-Fli inh 82.6, PAX8 reporter inconclusive
O=C(Nc1ccccc1N1CCOCC1)c1cnccn1	none (no result: LGR2 antag, EWS-Fli inh, CFTR F508del cor)
Nc1ncnc2c(C3OC(CO)C(O)C3O)c[nH]c12 (configuration not stated)	LGR2 antag 101, PAX8 reporter 118
CCOc1ccccc1N1CCN(Cc2cccc(OC)c2O)CC1	none (no result: EWS-Fli inh, CFTR F508del cor, PAX8 reporter)
CCOc1cccc(-c2c(C(=O)N/N=C(\C)c3ccccn3)nnn2-c2nonc2N)c1	PAX8 reporter 69.1 (no result: EWS-Fli inh)
CC(C)c1cc(C(=O)NCCc2ccccc2)no1	none
COc1ccc(OC)c2[nH]c(C(=O)N/N=C/c3ccccc3O)cc12	CFTR F508del cor 14.4
COc1ccc2oc(C(=O)N3CCc4ccccc43)c(C)c2c1	LGR2 antag 58.8 (no result: EWS-Fli inh)
O=C(CN1C(=O)NC2(CCCCCCC2)C1=O)Nc1ccc(Br)cc1	CFTR F508del cor 9.1
CC(C)c1cccc(NC(=O)C[C@H]2CC[C@H]3[C@@H](COc4ccc(NC(=O)NCc5ccccc5)cc4C(=O)N3C)O2)c1	PAX8 reporter 64
Cc1ccc(NC(=O)c2ccc([N+](=O)[O-])s2)cc1S(=O)(=O)N1CCOCC1	PAX8 reporter 101
NC(=O)C(C(=O)/C=C/c1ccc(Cl)cc1)=C1SCCS1	PAX8 reporter 89
COc1ccccc1/C=N/NC(=O)c1cc2c(OC)c(OC)ccc2[nH]1	CFTR F508del cor 9.3
CCOC(=O)C1=CN(Cc2cccc(-c3cccnc3)c2)S(=O)(=O)N(C)C1C (configuration not stated)	PAX8 reporter 101.0
C[C@@H]1CN([C@H](C)CO)S(=O)(=O)c2ccc(-c3ccc(C#N)cc3)cc2O[C@H]1CN(C)Cc1cccc(F)c1	CFTR F508del cor 8.1
CC(C1CC1)N(Cc1ccccc1)C(=S)Nc1ccccc1 (configuration not stated)	none
COc1ccc(NS(=O)(=O)c2cc(NC(=O)Cc3c(F)cccc3Cl)ccc2OC)cc1	CFTR F508del cor 19.5
Clc1ccc2nc(-c3ccccc3)cn2c1	none
O=C(Nc1ccccc1)N1C[C@@H]2N[C@H](C1)[C@@H]2c1ccc(/C=C/c2ccccc2)cc1	PAX8 reporter 112.9
Cc1ccc2nc(-c3ccc(NC(=O)C4CCCO4)cc3)[nH]c2c1 (configuration not stated)	LGR2 antag 60 (no result: EWS-Fli inh, CFTR F508del cor, PAX8 reporter)
C[C@H]1CCCCO[C@@H](CN(C)Cc2ccccc2)[C@@H](C)CN([C@@H](C)CO)C(=O)c2cc(NS(=O)(=O)c3ccccc3)ccc2O1	none
Cc1ccc(S(=O)(=O)N(CC(=O)NCC2CCCO2)c2cccc([N+](=O)[O-])c2)cc1 (configuration not stated)	none
C[C@@H]1CN([C@@H](C)CO)C(=O)c2cc(NS(=O)(=O)c3ccccc3)ccc2O[C@@H](C)CCCCO[C@@H]1CN(C)Cc1ccc(C(F)(F)F)cc1	PAX8 reporter 106
O=C(OCC(=O)N1CCN(C(=O)c2ccco2)CC1)c1cccc(S(=O)(=O)N2CCc3ccccc32)c1	PAX8 reporter 100.6
Cc1nc2sc(C(c3ccco3)N3CCN(C(c4ccccc4)c4ccccc4)CC3)c(O)n2n1 (configuration not stated)	PAX8 reporter 87.5
COc1ccccc1N1CCN(C2CCCC(C)C2)CC1 (configuration not stated)	none (no result: PAX8 reporter)
CC=Cc1ccc2n(c1=O)C[C@@H]1[C@@H](CO)[C@H](C(=O)N(C)C)N(Cc3cccc(F)c3)[C@H]21 (mixture of isomers)	none (no result: CFTR F508del cor, PAX8 reporter)
C[C@H]1CN([C@@H](C)CO)C(=O)Cc2cc(NC(=O)Nc3ccc(F)cc3)ccc2O[C@H]1CN(C)CC1CCCCC1	LGR2 antag inconclusive
C[C@H]1CCCCO[C@H](CN(C)Cc2ccc(Cl)c(Cl)c2)[C@@H](C)CN([C@@H](C)CO)C(=O)c2cc(NC(=O)c3ccccc3)ccc2O1	PAX8 reporter 67
CC1=C([N+](=O)[O-])C(c2cccc(Br)c2)C2=C(N1)c1ccccc1C2=O (configuration not stated)	PAX8 reporter 84.6 (no result: LGR2 antag, EWS-Fli inh, CFTR F508del cor)
CCCC#Cc1cnc2c(c1)C(=O)N([C@@H](C)CO)C[C@@H](C)[C@H](CN(C)Cc1ccc(F)cc1)O2	none (no result: PAX8 reporter)
COC(=O)[C@]12CCCCC=C1N(Cc1ccco1)C(=O)[C@H](CC(=O)N1CCN(C(=O)c3ccco3)CC1)C2	PAX8 reporter 84.8
Cc1noc(C)c1NC(=O)N(C)C[C@H]1Oc2cc(C#CCC3CCCC3)ccc2S(=O)(=O)N([C@@H](C)CO)C[C@@H]1C	CFTR F508del cor 10, PAX8 reporter 66
COC(=O)CNc1cc(S(=O)(=O)N2CCCCC2)ccc1Oc1ccc(C(=O)OC)cc1	CFTR F508del cor 8.7
COc1cc(OC)cc(-c2nc3nc(C)c(CCC(=O)NCC(OC)OC)c(C)n3n2)c1	none (no result: CFTR F508del cor)
CC(C)(C)c1ccc(-c2cc(-c3ccccc3O)[nH]n2)cc1	none
CC(=O)Nc1ccc2c(c1)C(=O)N(C)[C@H]1CC[C@H](CC(=O)Nc3cccc(C(C)C)c3)O[C@@H]1CO2	none
COc1ccc(-n2nnnc2C(c2ccccc2)N2CCN(C/C=C/c3ccccc3)CC2)cc1 (configuration not stated)	CFTR F508del cor 10.4
CCOC(=O)C1=CN(Cc2cccc(F)c2)S(=O)(=O)N(CC)C1c1cccc(OC)c1 (configuration not stated)	none
Oc1ccc(CN2CCC(Cc3ccccc3)CC2)c2cccnc12	PAX8 reporter 76 (no result: CFTR F508del cor)
CCCCP(=O)(CCCC)CCP(=O)(c1ccccc1)c1ccccc1	none
C[C@H]1CN([C@@H](C)CO)C(=O)Cc2cc(NC(=O)Nc3ccc4c(c3)OCO4)ccc2O[C@@H]1CN(C)CC1CCCCC1	PAX8 reporter 101.1
Cc1noc2ncnc(N3CCCC3)c12	none
Cc1c(Nc2cc(Cl)c3nonc3c2[N+](=O)[O-])c(=O)n(-c2ccccc2)n1C	LGR2 antag 103.1, PAX8 reporter 106.7
C[C@@H]1CN([C@H](C)CO)C(=O)c2cc(NC(=O)Nc3ccc4c(c3)OCO4)ccc2O[C@@H](C)CCCCO[C@H]1CN(C)Cc1ccc(C(F)(F)F)cc1	EWS-Fli inh 66.4, PAX8 reporter 84.8
CC(=O)c1ccc(N=Nc2ccc(N)cc2)cc1	LGR2 antag 63.6
CN=c1scc(-c2ccc(F)cc2)n1/N=C/c1ccc(O)c(O)c1	LGR2 antag 74.8, PAX8 reporter 66.4
C[C@@H]1CN([C@H](C)CO)C(=O)Cc2cc(N(C)C)ccc2O[C@@H]1CN(C)Cc1ccc(C(=O)Nc2ccccc2N)cc1	PAX8 reporter 62
Cc1cccc(S(=O)(=O)N2C[C@@H]3N[C@H](C2)C3c2ccc(-c3ccncc3)cc2)c1 (some centres not stated)	EWS-Fli inh 57!
CCN1CCN(Cc2ccc(NC(=O)c3cc(NC(=O)c4cc(C)on4)cc(OC)c3)cc2C(F)(F)F)CC1	none
C[C@@H]1CN([C@@H](C)CO)S(=O)(=O)c2ccc(C#Cc3ccc(F)cc3)cc2O[C@@H]1CN(C)C(=O)CN(C)C	none (no result: PAX8 reporter)
O=C(NCc1ccncc1)Nc1ccc(Cc2ccc(NC(=O)NCc3ccncc3)cc2)cc1	none
